DRD3 antagonist: blocks the human D3 dopamine receptor. P35462. D3R cells, DiscoveRx beta-arrestin luminescence, antagonist mode; stronger effect = lower value. max response, negative = inhibition, %. 2.5% of 360,000 active. AID 652054; in the data active = max response below about -50%; inconclusive = no clear call, values can overlap the other calls
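Cells expressing the human receptor were seeded at 1500 cells/well, incubated overnight at 37 degrees C in 5% CO2, then exposed to library compounds with dopamine controls for 90 minutes at 37 degrees C before luminescent detection.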
DRD3 agonist: agonists of human D3 dopamine receptor. max activation, %. D3R DiscoveRx beta-arrestin cells, luminescence, 90 min. P35462. 0.58% of 410,000 active; in the data active = max activation above about 30%
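Agonist-mode cell screen: cells plated at 1500/well and incubated overnight at 37 °C, then exposed to library compounds for 90 min at 37 °C. Detection reagent was added for 30–60 min at room temperature, and luminescence was read.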
D1 antag: blocks dopamine activation of the human D1 receptor | P21728 | HEK293 TREx D1 cells, calcium flux, dopamine EC80; stronger effect = lower value | activity change, negative = inhibition, % at 10 µM | 3.2% of 360,000 active; in the data active = activity change below about -30%
Target sequence (P21728 whole entry, looked up): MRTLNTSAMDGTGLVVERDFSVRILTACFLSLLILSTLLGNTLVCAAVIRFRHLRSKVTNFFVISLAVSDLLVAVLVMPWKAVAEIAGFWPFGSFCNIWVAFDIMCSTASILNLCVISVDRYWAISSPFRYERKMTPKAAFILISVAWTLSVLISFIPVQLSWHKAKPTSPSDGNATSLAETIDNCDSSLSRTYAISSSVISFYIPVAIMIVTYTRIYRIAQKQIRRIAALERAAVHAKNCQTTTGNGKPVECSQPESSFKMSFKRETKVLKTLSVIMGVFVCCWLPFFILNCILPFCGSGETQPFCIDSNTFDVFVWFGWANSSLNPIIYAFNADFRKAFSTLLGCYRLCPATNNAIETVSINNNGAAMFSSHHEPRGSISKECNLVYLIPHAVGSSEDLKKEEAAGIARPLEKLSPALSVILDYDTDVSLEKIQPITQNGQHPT
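Tetracycline-induced HEK293 Trex D1 cells, force-coupled to calcium, dye-loaded; compounds added and read 180 s, then EC80 dopamine added and calcium flux tracked kinetically another 180 s.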
ERG-DNA inh: ERG Ets/DNA interaction inhibition | P11308 | fluorescence polarization, His-ERG Ets domain / labelled DNA | Potency, µM (highest dose often 76.9 µM), hits mostly inhibitors | 0.028% of 370,000 active; active = well fitted inhibition curve with a large enough effect in the polarisation, with a control signal flat; inconclusive = small, poorly fitted or top-dose-only effect, or effect the other way, or a change in a side signal; inactive = no such curve, though single readings can be large or run the other way; the % refers to the polarisation;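 note: polarization taken with two DNA probes labelled with fluorescein and Texas red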
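His-tagged ERG Ets domain (1 uM in the protein solution; 300mM KCl, 50mM Tris-HCl, 1mM EDTA, 1mM DTT, pH 7.5) received compound, then a probe mix of 5 nM fluorescein-DNA and 100nM Texas-615-DNA. Fluorescence polarization was read for both dyes.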
D1 potentiator: potentiators of human D1 dopamine receptor; P21728; HEK293 TREx D1 cells, calcium flux, dopamine EC20 potentiation; 0.036% of 360,000 active; potentiation, % at 10 µM; in the data active = potentiation above about 30%
D1 ag: human D1 receptor agonism | 1% of 360,000 active | activation, % at 2 µM | P21728 | HEK293 T-REx D1 cells, calcium flux, agonist mode; in the data active = activation above about 30%
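Tetracycline-induced HEK293 TREx D1 cells, force-coupled to calcium signalling, were dye-loaded with a no-wash calcium kit. Compound was pin-added after a 10 s baseline. Fluorescence was read kinetically at 1 cycle/s for 180 s, with calcium rises flagged as agonism.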
Of the large screens only hits and unclear results are named; the others gave an inactive call. Sampled rows, rich in hits. Any-hit rate of the full collection: about 6.1%.

O=S1(=O)CC(N2CC=CC2)CN1Cc1cn(Cc2ccc(F)cc2)nn1 (stereo unspecified)	DRD3 antagonist -52.3 (no result: D1 antag, ERG-DNA inh, D1 potentiator, D1 ag)
Cc1ccc(S(=O)(=O)N2CCN(CCOc3cccc(C)c3)CC2)cc1	DRD3 antagonist -55
CCOC(=O)c1c(CN(C)C)oc2cc(CN(C)C)c(O)c(CSc3ccccc3)c12	DRD3 antagonist -59
COc1ccc(S(=O)(=O)NCCS(=O)(=O)N2CCN(c3ccccc3F)CC2)cc1	D1 antag -38 (no result: DRD3 antagonist)
O=C1OCCC1Sc1nnnn1-c1ccccc1 (stereo unspecified)	none
O=Cc1cnc2ccccc2c1-c1ccccc1	none
CC(C)c1cc(-c2nc(-c3ccc(Cl)cc3)no2)n[nH]1	D1 antag -38 (no result: DRD3 antagonist)
O=C(COc1ccc(Cl)cc1Cl)NNC(=S)NC(=O)c1ccco1	none
CCN(CC)c1ccc(C(=O)NNC(=O)CN2C(=O)NC(C)(c3ccccc3)C2=O)cc1 (stereo unspecified)	none (no result: D1 potentiator)
O=C(NCCN1CCCCC1)c1cc(COc2c(F)cccc2F)on1	DRD3 antagonist -62
CCN(CC)C(=O)Cn1c(=O)n(CCCC(=O)NCc2ccc3c(c2)OCO3)c(=O)c2sccc21	none
CCOC(=O)c1c(-c2ccccc2)csc1NC(=O)c1nc(S(=O)(=O)CC)ncc1Cl	D1 antag -47 (no result: DRD3 antagonist)
CCCCCCCCCCCC(=O)NC(Cc1ccc(OC)c([N+](=O)[O-])c1)C(=O)O (stereo unspecified)	D1 antag -48.2, D1 ag 137.1
COc1cccc(NC(=O)CCc2ccccc2)c1	D1 antag -44
CCOC(=O)C1CCCN(S(=O)(=O)c2cc(Br)cc3c2N(C(=O)CC)CC3)C1 (stereo unspecified)	none
Cc1cc(C)cc(C(=O)NC(=S)Nc2ccc(Cc3ccncc3)cc2)c1	DRD3 antagonist inconclusive
COc1ccccc1NS(=O)(=O)c1ccc(NN=C2CCCCC2)c([N+](=O)[O-])c1	DRD3 antagonist -60.6 (no result: ERG-DNA inh)
COC(=O)c1cccc(CN2C(=O)SC(Nc3ccccc3)C2=O)c1 (stereo unspecified)	none
CCN1CCC(N2CCN(c3ccc(F)cc3)CC2)CC1	none
CCOc1ccccc1NC(=O)COC(=O)C1COc2ccccc2O1 (stereo unspecified)	none (no result: D1 antag, ERG-DNA inh, D1 potentiator, D1 ag)
CCOc1ccc(NC(=O)COc2ccc(-n3cnnn3)cc2)cc1	none
O=C(CC1SCCNC1=O)Nc1cccc(C(F)(F)F)c1 (stereo unspecified)	none
Cc1nc(NC(=O)c2ccccc2)sc1C1(C)CC(c2c(Cl)cccc2Cl)=NO1 (stereo unspecified)	D1 antag -36
CCC1(c2ccccc2)NC(=O)N(CC(=O)Nc2cc(Cl)ccc2N2CCN(C)CC2)C1=O (stereo unspecified)	DRD3 antagonist inconclusive, D1 antag -38
CCOc1cc(CNCCc2ccc(S(N)(=O)=O)cc2)cc(Cl)c1OCc1ccccc1	D1 ag 34
CN(C(=O)CSc1nc2ccccc2n1CC(=O)NCc1ccc(F)cc1)c1ccc(F)cc1	D1 antag -32 (no result: DRD3 antagonist)
CCN(CC1COc2ccccc2O1)C(=O)CN1C(=O)NC(C)(c2ccccc2)C1=O (stereo unspecified)	DRD3 agonist 55
CC(=O)NCCCc1nc2ccccc2n1Cc1ccccc1C	D1 ag 42
Cc1cc(C)c(OCC(=O)Nc2ccc3c(c2)OCO3)cc1C	D1 ag 124
OC(C[n+]1ccccc1)c1ccccc1 (stereo unspecified)	none
CCOC(=O)c1c(NC(C)=O)sc2c1CCC(C=NCCCN(CC)CC)=C2Sc1ccccc1	DRD3 antagonist -66 (no result: D1 antag, D1 potentiator, D1 ag)
CCOc1cccc(C(=O)Nc2ccc(NC(=O)c3ccc(Br)cc3)cc2)c1	none (no result: DRD3 antagonist)
CCCC(=O)Nc1c(I)cc(I)c(CC(CC)C(=O)O)c1I (stereo unspecified)	none (no result: DRD3 antagonist, D1 antag, ERG-DNA inh, D1 potentiator, D1 ag)
CC(=O)c1ccc(NC(=S)N2CCC(Cc3ccccc3)CC2)cc1	D1 antag -35
COCc1cc(C)nc(SCC(=O)NCc2ccco2)c1C#N	none
Cc1cccc(-c2noc(CN(C(=O)c3ccc(C)c(C)c3)C(C)C)n2)c1	none (no result: DRD3 antagonist)
Cc1ccccc1NC(=O)c1c(NC(=O)C(F)(F)F)sc2c1CCCCC2	D1 ag 35 (no result: DRD3 antagonist)
COc1ccccc1CCN1COc2c(cc3c(C)c(C)c(=O)oc3c2C)C1	D1 antag -31 (no result: DRD3 antagonist)
COc1ccccc1/C=C1\SC(=S)N(CCC(=O)NCCCN2CCOCC2)C1=O	none
COc1ccc2cc3cc(C(=O)N4CCN(c5ccc(C(C)=O)cc5)CC4)sc3nc2c1Cl	none (no result: DRD3 antagonist)
CC1CCCN(C(=O)CSCC(=O)Nc2nc(-c3cccs3)cs2)C1 (stereo unspecified)	D1 antag -83.5 (no result: D1 potentiator)
NC(=O)CSC1=Nc2ccccc2C2=NC(c3ccccc3)C(=O)N12 (stereo unspecified)	none
Cc1nnsc1S(=O)c1ccc(F)cc1 (stereo unspecified)	none
CN(c1cccc(NC(=O)c2ccccc2N(C)S(=O)(=O)c2ccccc2)c1)S(C)(=O)=O	none
Cc1nn(-c2ccccc2)c(C)c1/C=N/NC(=O)c1cc(-c2cccs2)[nH]n1	D1 antag -87
COc1cc(Cn2nnc3ccccc32)ccc1O	none
O=C(Cn1ncc(Cl)c(Cl)c1=O)NC1CCCCC1	D1 antag -37
COc1ccc(OC)c(CNc2sc3c(c2C(=O)Nc2cc(OC)ccc2OC)CCCC3)c1	none (no result: DRD3 antagonist)
O=C(/C=C/c1ccncc1)c1ccc(NC(=O)c2ccccc2F)cc1	DRD3 antagonist -67
CC1(C)CC(=O)C2=C(C1)N=C1SCCC(=O)N1C2c1ccccc1 (stereo unspecified)	DRD3 antagonist -53
CN(C(=O)CSc1nc2ccccc2n1CC(=O)N(C)C1CCCCC1)c1ccc(F)cc1	none (no result: DRD3 antagonist)
Cc1ccccc1OCCSc1nc2ccc(NC(=O)c3cccc(F)c3)cc2s1	none (no result: DRD3 antagonist)
Cc1ccc(NC(=O)CS(=O)CC(=O)N(CC(=O)NC(C)(C)C)c2cccc(C)c2C)cc1 (stereo unspecified)	DRD3 agonist 32
CCC(c1nnnn1-c1c(C)cccc1C)N1CCN(C/C=C/c2ccccc2)CC1 (stereo unspecified)	DRD3 antagonist inconclusive (no result: D1 antag, ERG-DNA inh, D1 potentiator, D1 ag)
COc1cccc(C(=O)Nc2ccc3[nH]ncc3c2)c1	D1 antag -34
Cc1ccc(-c2nn(-c3ccccc3)cc2/C=C/C(=O)O)o1	none
Cc1cccc(C(=O)N/N=C/c2ccncc2)c1	D1 antag -37
CCCN(C(=O)Cc1coc2cc(OC)ccc12)C1CCS(=O)(=O)C1 (stereo unspecified)	DRD3 antagonist -52 (no result: D1 antag, D1 potentiator, D1 ag)
CC[C@@]1(c2ccccc2OC)ON(c2ccccc2C(F)(F)F)C1=O	none
Cc1ccc(NCc2nnc(SCCN3CCCCC3)n2CC2CCCO2)c(C)c1 (stereo unspecified)	DRD3 antagonist -54.2
Oc1ccc2ccccc2c1CN1CCN(c2ccccc2F)CC1	DRD3 antagonist -95.4
CCc1ccc(OCC(=O)NNC(=O)c2cc(S(=O)(=O)N3CCOCC3)ccc2N2CCCC2)cc1	none
COC(=O)c1ccc(CSc2nc3ccccc3o2)cc1	none
CSc1ccccc1C(=O)Nc1cccc([N+](=O)[O-])c1	none
CCOc1ccc(/C=C/c2nc(C#N)c(NCCc3ccccc3)o2)cc1	D1 antag -37 (no result: DRD3 antagonist)

Screens deposited in PubChem by National Center for Advancing Translational Sciences (NCATS).
